SMN2 splice enh = qHTS Assay for Enhancers of SMN2 Splice Variant Expression. AID 1458, 2008. 210,000 tested, 2.8% active. Potency, µM (doses to about 46.1 µM), without a hit: at the highest dose activity change, positive = activation, actives largely listed as activators. HEK293 SMN2-luciferase splicing reporter, luminescence, 30-36 h; further: % of control where 0% means no effect; nearly all actives have a fitted effect of over 55% in size
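qHTS luciferase splicing reporter: luminescence rises when SMN2 exon 7 is included in transfected HEK293 cells. Compound exposure lasted 30-36 h at 37C, with 4.5 mM final sodium butyrate as control, followed by a ONE-Glo read.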
Rab9 prom act = qHTS Assay for Rab9 Promoter Activators; Huh7 Rab9 promoter-luciferase reporter, luminescence, 24 h; AID 485297, 2010; Potency, µM (top dose mostly 9.22 µM), inactives show at the highest dose activation, negative = inhibition, usual class: activators; 320,000 tested, 2.8% active; further: % of control where 0% means no effect; nearly all actives have a fitted effect of over 60% in size
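Huh7 cells stably carrying a Rab9 promoter-luciferase reporter, 1500 cells per well in OP-MEM I with 10% FBS, treated with compound 24 hours at 37C. Luciferase activity read by luminescence after 10 minutes with Amplite reagent.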
FLuc modulator = qHTS profiling assay for firefly luciferase inhibitor/activator using purifed enzyme and Km concentrations of substrates (counterscreen for miR-21 project); Luciferin 4-monooxygenase (Photinus pyralis), P08659; purified FLuc, Km substrates, luminescence inhibition; Potency, µM (top dose mostly 57.5 µM), for inactives: at the highest dose activity change, negative = inhibition, actives largely listed as inhibitors; 360,000 tested, 6.9% active; AID 588342, 2011;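 further: plate controls were vehicle for no effect and reference inhibitor for full effect; nearly all actives have a fitted effect of over 55% in size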
Target sequence (P08659 whole entry, looked up): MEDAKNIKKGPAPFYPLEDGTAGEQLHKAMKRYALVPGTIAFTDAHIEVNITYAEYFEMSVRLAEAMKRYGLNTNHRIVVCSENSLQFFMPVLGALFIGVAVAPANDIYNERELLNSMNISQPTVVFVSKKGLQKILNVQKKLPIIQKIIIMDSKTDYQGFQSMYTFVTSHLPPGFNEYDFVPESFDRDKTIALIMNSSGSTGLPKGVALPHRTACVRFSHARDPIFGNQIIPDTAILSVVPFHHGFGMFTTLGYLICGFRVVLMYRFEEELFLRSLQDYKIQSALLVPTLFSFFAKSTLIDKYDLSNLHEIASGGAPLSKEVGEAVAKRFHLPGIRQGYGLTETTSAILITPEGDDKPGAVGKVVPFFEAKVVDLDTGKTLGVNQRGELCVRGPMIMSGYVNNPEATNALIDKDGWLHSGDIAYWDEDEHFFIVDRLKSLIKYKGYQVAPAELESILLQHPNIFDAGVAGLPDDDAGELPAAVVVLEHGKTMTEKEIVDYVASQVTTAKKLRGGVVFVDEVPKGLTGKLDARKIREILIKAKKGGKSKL
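Purified P. pyralis luciferase, 10 nM final, with Km-level 10 uM D-luciferin and 10 uM ATP in 50 mM Tris acetate pH 7.5, 10 mM Mg acetate, 0.01% Tween-20, 0.05% BSA; 6-point qHTS titration about 60 µM downward; luminescence read.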
NPC1 prom act = qHTS Assay for NPC1 Promoter Activators | 320,000 tested, 2.4% active | AID 485313, 2010 | Huh7 NPC1 promoter luciferase reporter, 24 h | Potency, µM (top dose mostly 9.22 µM), inactives show at the top dose activation, hits mostly activators; further: % of control where 0% means no effect; nearly all actives have a fitted effect of over 60% in size
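Readout is luciferase luminescence, reflecting NPC1 promoter activation in stably transfected Huh7 cells after 24 h compound exposure at 37 °C in reduced-serum medium with 10% FBS.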
ELG1 genotoxic = qHTS screen for small molecules that induce genotoxicity in human embryonic kidney (HEK293T) cells expressing luciferase-tagged ELG1; HEK293T ELG1-luciferase reporter, luminescence, 16 h; Potency, µM (doses to about 46 µM), for the others: at the top dose activity change, positive = activation, hits mostly activators; 330,000 tested, 1.3% active; further: % of control where 0% means no effect; nearly all actives have a fitted effect of over 60% in size
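16 hr compound incubation (37 °C, 5% CO2) of HEK293T cells carrying luciferase-tagged ELG1; luciferase then measured by ONE-Glo luminescence after 30 min at RT.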
The depositor's hits bear a star; [ ] = remark or other dose. A selection: hits, their analogues and other compounds. The true share with any hit is near 7.5%. The call rests on the fitted dose curve; in most records, active means well fitted curve in the direction sought with a large enough effect; inconclusive means small, poorly fitted or top-dose-only effect, or another doubt; inactive means no such curve, though single readings can be large; an effect the other way counts as inactive or inconclusive. Potency means the concentration at half of the fitted maximal effect.

How did O=C(Nc1ccc(Oc2ccc(C(=O)O)c(C(=O)O)c2)cc1)c1cccs1 do in these assays?
Rab9 prom act: -6%; FLuc modulator: 21µM*; NPC1 prom act: -2%; ELG1 genotoxic: 2%

What do the screens show for `Cc1cc(C)c(C(=O)Nc2ccc(Br)c(C(F)(F)F)c2)c(C)c1`?
SMN2 splice enh: -39%; Rab9 prom act: -5%; FLuc modulator: -4%; NPC1 prom act: -1%; ELG1 genotoxic: -10%

How did COc1cc2c(cc1C(F)(F)F)N(C(=O)Nc1cc(F)cc(-c3cccnc3)c1)CC2 do in these assays?
SMN2 splice enh: -18%

How did CCOc1ccc(-n2c(COc3ccccc3)nnc2SCC(N)=O)cc1 do in these assays?
SMN2 splice enh: -11%; Rab9 prom act: 2%; FLuc modulator: 3%; NPC1 prom act: 2%; ELG1 genotoxic: 0%

What do the screens show for `Cn1c(=O)c(C(=O)NCc2ccccc2)c(O)c2ccccc21`?
Rab9 prom act: inconclusive; FLuc modulator: 17µM*; NPC1 prom act: inconclusive; ELG1 genotoxic: -1%

How did CC1CC(C)CN(CCCNC(=O)c2ccc3nc(N4CCCCC4)sc3c2)C1 (configuration not stated) do in these assays?
Rab9 prom act: inconclusive; FLuc modulator: -12%; NPC1 prom act: 0.45µM*; ELG1 genotoxic: inconclusive

Results for c1ccc2oc(-c3csc(N4CCOCC4)n3)cc2c1 ?
SMN2 splice enh: 3.2µM*; Rab9 prom act: 0.5µM*; FLuc modulator: 0.76µM*; NPC1 prom act: 1.3µM*; ELG1 genotoxic: inconclusive

What do the screens show for `Cc1ccc(N(C)C(=O)c2cc(S(=O)(=O)N3CCCCC3)c[nH]2)cc1`?
Rab9 prom act: 4%; FLuc modulator: 4%; NPC1 prom act: 11%; ELG1 genotoxic: -7%

What do the screens show for `Cc1cc(Nc2ccccc2)nn1C(=O)c1ccccc1`?
SMN2 splice enh: 1%; Rab9 prom act: -11%; FLuc modulator: -20%; NPC1 prom act: 8%; ELG1 genotoxic: -8%

Results for COc1cc2nc(-c3ccc(Br)o3)oc(=O)c2cc1OC ?
SMN2 splice enh: -6%; Rab9 prom act: 2%; FLuc modulator: 3%; NPC1 prom act: -3%; ELG1 genotoxic: 6%

How did COc1ccccc1NC(=O)CSc1ccc(-c2ccccn2)nn1 do in these assays?
Rab9 prom act: 15%; FLuc modulator: -18%; NPC1 prom act: 12%; ELG1 genotoxic: inconclusive

How did CC(C)(C)c1ccc(C(=O)Nc2ccc(NC(=O)C(=O)O)cc2)o1 do in these assays?
SMN2 splice enh: 6%; Rab9 prom act: -3%; FLuc modulator: 9.5µM*; NPC1 prom act: 1%; ELG1 genotoxic: -2%

Results for Cc1ccc(N=Cc2sccc2C)cc1C ?
SMN2 splice enh: 29%; Rab9 prom act: 2%; FLuc modulator: 1.9µM*; NPC1 prom act: 1%; ELG1 genotoxic: 0%

How did CC(C)[C@H](NC(N)=O)C(=O)Nc1ccc(OCc2ccccc2)cc1 do in these assays?
SMN2 splice enh: 1%; Rab9 prom act: 19%; FLuc modulator: -11%; NPC1 prom act: 3%; ELG1 genotoxic: 0%

What do the screens show for `COc1ccc(/C=C2\SC(=S)N(CCC(=O)Nc3cccc(C(=O)O)c3)C2=O)cc1`?
Rab9 prom act: 2%; FLuc modulator: 5.4µM*; NPC1 prom act: 18%; ELG1 genotoxic: 8%

What do the screens show for `O=C(CSc1ccc(-c2cccs2)nn1)Nc1ccccc1C(F)(F)F`?
FLuc modulator: -17%

What do the screens show for `COc1cccc(/C=N/c2nc3ccccc3[nH]2)c1O`?
Rab9 prom act: -1%; FLuc modulator: 19µM*; NPC1 prom act: -3%; ELG1 genotoxic: 11%

How did CCCCCC(C)NC(=O)c1ccoc1C (configuration not stated) do in these assays?
SMN2 splice enh: -7%; Rab9 prom act: 1%; FLuc modulator: -3%; NPC1 prom act: 0%; ELG1 genotoxic: 2%

What do the screens show for `CC(C)Oc1cccc(C(=O)O)c1`?
SMN2 splice enh: -2%; Rab9 prom act: 2%; FLuc modulator: -1%; NPC1 prom act: 0%; ELG1 genotoxic: 0%

Results for Cc1ccc(-c2cc(C(=O)Nc3ccc(S(=O)(=O)Nc4ncccn4)cc3)[nH]n2)c(O)c1C ?
Rab9 prom act: 2%; FLuc modulator: 4.8µM*; NPC1 prom act: -2%; ELG1 genotoxic: 3%

Results for Cc1c(N=C/C=C/c2ccccc2)cnn1C ?
SMN2 splice enh: -10%; Rab9 prom act: 2%; FLuc modulator: 6.7µM*; NPC1 prom act: 1%; ELG1 genotoxic: 2%

How did COc1cc(/C=N/Nc2nc3ccccc3[nH]2)cc(Br)c1OCC(=O)N(C)C do in these assays?
SMN2 splice enh: -23%; Rab9 prom act: -4%; FLuc modulator: 24µM*; NPC1 prom act: -7%; ELG1 genotoxic: -10%

How did Cc1cc(N2CCN(C3CCCC3)CC2)n2ncc(-c3ccccc3)c2n1 do in these assays?
SMN2 splice enh: -4%; Rab9 prom act: 7%; FLuc modulator: inconclusive; NPC1 prom act: 26%; ELG1 genotoxic: inconclusive

What do the screens show for `O=C(NNc1nc2cc3c(cc2s1)OCO3)c1ccc(F)cc1`?
SMN2 splice enh: 20%; Rab9 prom act: 13%; FLuc modulator: inconclusive; NPC1 prom act: 3%; ELG1 genotoxic: -3%

What do the screens show for `COc1ccc(-c2nc(-c3cccnc3)no2)cc1`?
Rab9 prom act: 0.45µM*; FLuc modulator: 2.4µM*; NPC1 prom act: 0.63µM*; ELG1 genotoxic: inconclusive

What do the screens show for `CCOC(=O)N/N=C/c1cccc(Cl)c1Cl`?
SMN2 splice enh: inconclusive; Rab9 prom act: 23%; FLuc modulator: 21µM*; NPC1 prom act: 17%; ELG1 genotoxic: 11%

How did Cc1ccc(-c2c[n+](CC(=O)Nc3nc(-c4ccc(F)cc4)cs3)c3n2CCC3)cc1 do in these assays?
SMN2 splice enh: 0%; Rab9 prom act: -6%; FLuc modulator: -1%; NPC1 prom act: -3%; ELG1 genotoxic: -9%

What do the screens show for `COc1ccc(C(=O)CSc2nccn2C)c(OC)c1`?
Rab9 prom act: 3.5µM*; FLuc modulator: 13µM*; NPC1 prom act: 4µM*; ELG1 genotoxic: inconclusive

How did Fc1ccc(NC(=S)N/N=C/c2cccc(Br)c2)c(F)c1 do in these assays?
SMN2 splice enh: -27%; Rab9 prom act: -5%; FLuc modulator: 3%; NPC1 prom act: 1%; ELG1 genotoxic: inconclusive

Results for CCCCC[n+]1ccn(C2=C([O-])c3ccccc3C(=O)/C2=N\S(=O)(=O)c2ccccc2)c1 ?
Rab9 prom act: 11%; FLuc modulator: -7%; NPC1 prom act: 5%; ELG1 genotoxic: 4%

Results for CC(=O)Nc1nnc(SCc2ccc(F)cc2)s1 ?
SMN2 splice enh: inconclusive; Rab9 prom act: 28%; FLuc modulator: -3%; NPC1 prom act: 27%; ELG1 genotoxic: inconclusive

Assay outcomes from PubChem.
